HepG2 tox-1: qHTS for Inhibitors of TGF-b: Cytotox Counterscreen; Potency, µM (titrated, usually from 46.1 µM), hits mostly cytotoxic; AID 588856, 2011; actives 0.76% (n = 410,000); HepG2 CAGA-GFP viability, ATP luminescence, 18 h
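CellTiter-Glo luminescence gave cytotoxicity after 18 hours at 37 degrees C. The cells were HepG2 CAGA-GFP in 1% FBS DMEM, stimulated with 500 pg/mL TGF-beta after compound addition. %Activity was normalised to no-cell wells (complete cell-killing) and DMSO (no toxicity), and curves were fitted and classified.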
S2 tox: Viability Counterscreen for Primary qHTS for Inhibitors of ATXN expression | S2 cells (HEK-293 line with an ATXN2-luciferase reporter) viability, CellTiter-Fluor protease fluorescence, 24 h | AID 651635, 2014 | Potency, µM (highest dose often 56.7 µM), most hits filed as cytotoxic | actives 0.49% (n = 400,000); further: nearly all actives have a fitted effect of over 40% in size
RORg inh: qHTS for inhibitors of ROR gamma transcriptional activity; Nuclear receptor ROR-gamma (Mus musculus), P51450; Drosophila S2 Gal4-RORgamma UAS-luciferase reporter, 20 h; actives 5.4% (n = 310,000); Potency, µM (highest dose often 53.6 µM), most hits filed as inhibitors; further: nearly all actives have a fitted effect of over 60% in size
Target sequence (P51450 whole entry, looked up, the tested form may be a part): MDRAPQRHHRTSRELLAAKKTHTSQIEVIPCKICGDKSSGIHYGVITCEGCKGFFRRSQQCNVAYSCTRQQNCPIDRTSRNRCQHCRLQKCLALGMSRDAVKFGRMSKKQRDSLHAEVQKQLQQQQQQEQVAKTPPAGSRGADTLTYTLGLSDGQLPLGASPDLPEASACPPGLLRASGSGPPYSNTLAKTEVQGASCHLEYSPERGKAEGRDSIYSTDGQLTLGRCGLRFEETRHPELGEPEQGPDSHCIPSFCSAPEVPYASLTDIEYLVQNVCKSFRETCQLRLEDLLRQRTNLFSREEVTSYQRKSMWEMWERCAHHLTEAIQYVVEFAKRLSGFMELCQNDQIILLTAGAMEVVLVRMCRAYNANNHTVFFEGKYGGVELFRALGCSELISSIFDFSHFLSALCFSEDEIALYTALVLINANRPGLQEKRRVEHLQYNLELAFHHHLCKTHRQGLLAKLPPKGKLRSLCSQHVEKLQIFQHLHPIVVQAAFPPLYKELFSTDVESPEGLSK
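Schneider cells (Drosophila), stable Gal4 DBD–ROR gamma + UAS-luc; 1 hr cmpd preincubation; Cu2+ induction 700 uM final; 20 hr ambient; luminescence.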
VP16 counter: VP16 counterscreen qHTS for inhibitors of ROR gamma transcriptional activity | Drosophila S2 Gal4-VP16 UAS-luciferase, luminescence, 20 h | Potency, µM (titrated, usually from 53.6 µM), hits mostly inhibitors | actives 3.5% (n = 310,000);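 further: Gal4-VP16 expression switched on by copper sulfate through the metallothionein promoter; nearly all actives have a fitted effect of over 50% in size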
ATXN2 expr inh: Primary qHTS for Inhibitors of ATXN expression | HEK-293 ATXN2-luciferase reporter, luminescence, 24 h | actives 0.72% (n = 360,000) | Potency, µM (highest dose often 57 µM), most hits filed as inhibitors; further: nearly all actives have a fitted effect of over 55% in size
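ATXN2-luciferase reporter cells (luciferase flanked by upstream and downstream ATXN2 gene portions) were treated 24 h at 37 °C with compounds at up to 57 uM. SteadyGlo luminescence gave expression; GF-AFC fluorescence gave viability.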
TGFb inhibitor: qHTS for Inhibitors of TGF-b | HepG2 CAGA-GFP TGF-b/SMAD3 reporter, GFP fluorescence, 18 h; TGF-beta stimulated, 500 pg/mL final | Potency, µM (doses to about 46.1 µM), hits mostly inhibitors | actives 1.2% (n = 410,000) | AID 588855, 2011; further: nearly all actives have a fitted effect of over 65% in size
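Inhibition of TGF-beta-driven CAGA-GFP reporter expression in HEPG2 cells is measured by cellular GFP fluorescence after 18 h stimulation with 500 pg/mL recombinant TGF-beta in 1% FBS medium at 37 degrees C.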
TGFb CAGA inh: qHTS for Inhibitors of TGF-b: Confirmation of Cherry Picks; actives 63% (n = 1,600); Potency, µM (titrated, usually from 46.1 µM), actives largely listed as inhibitors; shares compounds with TGFb inhibitor; HepG2 CAGA-GFP TGF-b reporter, GFP fluorescence, 18 h; cells stimulated with TGF-beta, 500 pg/mL; further: nearly all actives have a fitted effect of over 65% in size
HepG2 tox-2: qHTS for Inhibitors of TGF-b: Cytotox Counterscreen for Cherry Picks | shares compounds with TGFb inhibitor | HepG2 CAGA-GFP viability, ATP luminescence, 18 h; cells stimulated with TGF-beta, 500 pg/mL | Potency, µM (top dose mostly 46.1 µM), actives largely listed as inhibitors | actives 27% (n = 1,600) | AID 720535, 2013; further: nearly all actives have a fitted effect of over 70% in size
TGFb CCL64 inh: qHTS for Inhibitors of TGF-b: CCL64 Cells Orthogonal Assay for Cherry Picks | shares compounds with TGFb inhibitor | CCL64 CAGA-GFP reporter, TGF-b stimulated, GFP fluorescence, 18 h | Potency, µM (doses to about 46.1 µM), most hits filed as inhibitors | actives 41% (n = 1,600) | AID 720536, 2013; further: nearly all actives have a fitted effect of over 65% in size
TGFb COP inh: qHTS for Inhibitors of TGF-b: Hit Validation in HepG2 Cells using COP promoter | shares compounds with TGFb inhibitor | HepG2 COP-GFP TGF-b reporter, GFP fluorescence, 18 h; cells stimulated by added recombinant TGF-beta | Potency, µM (titrated, usually from 46.1 µM), actives largely listed as inhibitors | actives 3% (n = 1,600); further: nearly all actives have a fitted effect of over 70% in size
Numbers stand for hits; [ ] = remark or other dose. An excerpt weighted towards active compounds, which were near 6.3% of everything screened. The call rests on the fitted dose curve; in most records, active means well fitted curve in the direction sought with a large enough effect; inconclusive means small, poorly fitted or top-dose-only effect, or another doubt; inactive means no such curve, though single readings can be large; an effect the other way counts as inactive or inconclusive.

How did COc1cccc(OC)c1-c1cc(C(=O)NC2(C(=O)O)C3CC4CC(C3)CC2C4)nn1-c1ccc(C(=O)N(C)CCCN(C)C)cc1C(C)C (configuration not stated) do in these assays?
RORg inh: inactive; VP16 counter: inactive

How did OC(c1ccc(F)c(F)c1)c1nc(-c2cnc3ccccc3c2)cs1 (configuration not stated) do in these assays?
HepG2 tox-1: inactive; S2 tox: inactive; ATXN2 expr inh: inactive; TGFb inhibitor: inactive

What do the screens show for `Cc1ccc2nc(-c3ccco3)c(CC3CCCCC3)n2c1`?
HepG2 tox-1: inactive; ATXN2 expr inh: inactive; TGFb inhibitor: 10µM; TGFb CAGA inh: inconclusive; HepG2 tox-2: inconclusive; TGFb CCL64 inh: 21µM; TGFb COP inh: inactive

Results for COc1ccc(-c2nc3c4ccccc4ccn3c2Cc2ccc(C)cc2)cc1OC ?
HepG2 tox-1: inactive; S2 tox: inconclusive; ATXN2 expr inh: inactive; TGFb inhibitor: 12.6µM; TGFb CAGA inh: 25.9µM; HepG2 tox-2: inactive; TGFb CCL64 inh: 18.4µM; TGFb COP inh: inactive

Results for O=C(Nc1cccc(NC(=O)c2ccc([N+](=O)[O-])o2)c1)c1ccco1 ?
HepG2 tox-1: 11µM; S2 tox: inconclusive; RORg inh: inactive; VP16 counter: inconclusive; ATXN2 expr inh: inactive; TGFb inhibitor: 4µM; TGFb CAGA inh: 6.5µM; HepG2 tox-2: inconclusive; TGFb CCL64 inh: 16µM; TGFb COP inh: inconclusive

How did CCO[C@@H]1OC(C(=O)NCc2ccccc2)=C[C@H](c2ccc(Br)cc2)[C@H]1CCCO do in these assays?
HepG2 tox-1: inactive; S2 tox: inconclusive; RORg inh: inactive; VP16 counter: inactive; ATXN2 expr inh: inconclusive; TGFb inhibitor: inconclusive; TGFb CAGA inh: inconclusive; HepG2 tox-2: inactive; TGFb CCL64 inh: inconclusive; TGFb COP inh: inactive

Results for Cc1cccc(S(=O)(=O)NC(=O)C2(C)CCN2C(=O)Cc2ccc(Cl)cc2Cl)c1 (configuration not stated) ?
HepG2 tox-1: inactive; S2 tox: inactive; ATXN2 expr inh: inactive; TGFb inhibitor: inactive

Results for c1ccc(-c2nnc(CN3CCCc4ccccc43)o2)cc1 ?
HepG2 tox-1: inactive; S2 tox: inactive; RORg inh: inactive; VP16 counter: inconclusive; ATXN2 expr inh: inactive; TGFb inhibitor: inactive

What do the screens show for `CCC(C(=O)NCCc1cc(OC)ccc1OC)n1nc(C)c2c(C)n(-c3ccccc3)nc2c1=O` (configuration not stated)?
HepG2 tox-1: inactive; S2 tox: inactive; ATXN2 expr inh: inactive; TGFb inhibitor: inconclusive

Results for CC(=O)N(Cc1ccc(F)cc1)C1=C(NCc2ccccc2)C(=O)c2ccccc2C1=O ?
HepG2 tox-1: 3.2µM; S2 tox: 22µM; RORg inh: 13µM; VP16 counter: inconclusive; ATXN2 expr inh: 11µM; TGFb inhibitor: 6.3µM; TGFb CAGA inh: 7.3µM; HepG2 tox-2: 3.7µM; TGFb CCL64 inh: 3.7µM; TGFb COP inh: inconclusive

What do the screens show for `CCC(=O)NC(c1ccco1)c1cc(Cl)c2cccnc2c1O` (configuration not stated)?
HepG2 tox-1: inactive; S2 tox: inactive; RORg inh: 1.4µM; VP16 counter: 2.8µM; ATXN2 expr inh: inconclusive; TGFb inhibitor: inconclusive; TGFb CAGA inh: inactive; HepG2 tox-2: inactive; TGFb CCL64 inh: 9.2µM; TGFb COP inh: inactive

Results for COc1cccc(C2=Cc3ccc(F)cc3C(CC(C)=O)N2c2ccc(C#CC3(O)CCCCC3)cc2)c1 (configuration not stated) ?
S2 tox: inconclusive; ATXN2 expr inh: inactive

How did CC(C)(C)S(=O)(=O)/C(C#N)=N/Nc1ccc(Cl)cc1 do in these assays?
HepG2 tox-1: inactive; S2 tox: inconclusive; RORg inh: inconclusive; VP16 counter: inconclusive; ATXN2 expr inh: inconclusive; TGFb inhibitor: inconclusive; TGFb CAGA inh: 13µM; HepG2 tox-2: inconclusive; TGFb CCL64 inh: inconclusive; TGFb COP inh: inactive

How did O=C1C(Nc2ccccc2)=C(NS(=O)(=O)c2ccccc2)C(=O)c2ccccc21 do in these assays?
HepG2 tox-1: inactive; S2 tox: inactive; RORg inh: inactive; VP16 counter: inactive; ATXN2 expr inh: inactive; TGFb inhibitor: 6.3µM; TGFb CAGA inh: inconclusive; HepG2 tox-2: inactive; TGFb CCL64 inh: inactive; TGFb COP inh: inactive

What do the screens show for `COc1cc2ccccc2cc1C(=O)Nc1ccc(Cc2ccncc2)cc1`?
HepG2 tox-1: inactive; S2 tox: inconclusive; RORg inh: inactive; VP16 counter: inactive; ATXN2 expr inh: inactive; TGFb inhibitor: inconclusive; TGFb CAGA inh: 8.2µM; HepG2 tox-2: inconclusive; TGFb CCL64 inh: 12µM; TGFb COP inh: inactive

Results for O=C1N[C@@H](Cc2c[nH]c3ccccc23)COC(=O)[C@@H](Cc2ccc(F)cc2)CC/C=C/C[C@@H]1CC(=O)N(CCO)Cc1ccccc1 ?
HepG2 tox-1: inactive; S2 tox: inconclusive; ATXN2 expr inh: inconclusive; TGFb inhibitor: 8.9µM; TGFb CAGA inh: 5.8µM; HepG2 tox-2: inactive; TGFb CCL64 inh: inconclusive; TGFb COP inh: inactive

Results for S=C1NCN(Cc2ccccc2)CN1 ?
HepG2 tox-1: inactive; S2 tox: inactive; RORg inh: inactive; VP16 counter: inactive; ATXN2 expr inh: inactive; TGFb inhibitor: inactive
